According to PubChem BioAssay (NCI):
This is part of a sample that, as a whole, favours compounds with a hit. Of some 83,000 tested, about 20% had one in any assay.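 Cells were grown in 96-well plates and exposed to the test compound at a single concentration for 48 hours; results are reported as percent growth, with values below 10 considered active.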 The source made the active and inactive calls.

Legend:
Assay in all cases: NCI-60 one-dose screen, 48 h (100 = growth as untreated, 0 = no growth, -100 = all killed)
Details in all cases: 10 µM unless noted
SK-MEL-2 melanoma = system: SK-MEL-2 melanoma
EKVX NSCLC = system: EKVX NSCLC
SN12C renal = system: SN12C renal
UO-31 renal = system: UO-31 renal
TK-10 renal = system: TK-10 renal
ACHN renal = system: ACHN renal
CAKI-1 renal = system: CAKI-1 renal
A498 renal = system: A498 renal
CCRF-CEM leukemia = system: CCRF-CEM leukemia
MOLT-4 leukemia = system: MOLT-4 leukemia
SR leukemia = system: SR leukemia
RPMI-8226 leukemia = system: RPMI-8226 leukemia
OVCAR-8 ovarian = system: OVCAR-8 ovarian
OVCAR-5 ovarian = system: OVCAR-5 ovarian
OVCAR-4 ovarian = system: OVCAR-4 ovarian
SK-OV-3 ovarian = system: SK-OV-3 ovarian
IGROV1 ovarian = system: IGROV1 ovarian
OVCAR-3 ovarian = system: OVCAR-3 ovarian
HS 578T breast = system: HS 578T breast
NCI/ADR-RES ovarian = system: NCI/ADR-RES ovarian

Measured: growth

C=CCN1C(=O)c2cccc3c(N4CCOCC4)ccc(c23)C1=O
active: SK-MEL-2 melanoma -28.1% | EKVX NSCLC -7.17% | UO-31 renal -3.07% | TK-10 renal -12.9% | CAKI-1 renal -39.5% | A498 renal -57% | CCRF-CEM leukemia -7.18% | MOLT-4 leukemia -21.2% | SR leukemia -9.38% | RPMI-8226 leukemia -25.8% | IGROV1 ovarian -14.5% | OVCAR-3 ovarian -66.4% | HS 578T breast 4.58% | NCI/ADR-RES ovarian 6.06%
inactive: SN12C renal 17% | ACHN renal 18.6% | OVCAR-8 ovarian 20.7% | OVCAR-5 ovarian 21.4% | OVCAR-4 ovarian 14.4% | SK-OV-3 ovarian 13.9%

CCS/C(Nc1ccccc1)=C(\C#N)C(=O)Nc1ccc(OC)cc1
active: SK-MEL-2 melanoma -0.335% | CCRF-CEM leukemia 8.29% | SR leukemia 6.62% | OVCAR-3 ovarian -12.1% | NCI/ADR-RES ovarian -0.669%
inactive: EKVX NSCLC 52.4% | SN12C renal 37.8% | UO-31 renal 50% | TK-10 renal 47.7% | ACHN renal 51.9% | CAKI-1 renal 40.4% | A498 renal 22.7% | MOLT-4 leukemia 10.1% | RPMI-8226 leukemia 25.2% | OVCAR-8 ovarian 31.2% | OVCAR-5 ovarian 63.1% | OVCAR-4 ovarian 66.7% | SK-OV-3 ovarian 22.4% | IGROV1 ovarian 55.7% | HS 578T breast 27.4%

CCN1C2CCC1/C(=C\c1ccc(F)cc1)C(=O)/C2=C/c1ccc(F)cc1
inactive: SK-MEL-2 melanoma 58.9% | EKVX NSCLC 57.2% | SN12C renal 44.5% | UO-31 renal 53.6% | TK-10 renal 74.2% | ACHN renal 48.6% | CAKI-1 renal 66.4% | A498 renal 58.7% | CCRF-CEM leukemia 18.2% | MOLT-4 leukemia 13.9% | SR leukemia 24.5% | RPMI-8226 leukemia 18.5% | OVCAR-8 ovarian 12.5% | OVCAR-5 ovarian 73.4% | OVCAR-4 ovarian 47.3% | SK-OV-3 ovarian 62% | IGROV1 ovarian 45.7% | OVCAR-3 ovarian 11% | HS 578T breast 66.3% | NCI/ADR-RES ovarian 17.4%

CN(C)c1ccc(-c2ccc3c(c2)c(-c2ccccc2)nc(=O)n3C)cn1
active: RPMI-8226 leukemia 2.69%
inactive: SK-MEL-2 melanoma 26.8% | EKVX NSCLC 69.6% | SN12C renal 42.6% | UO-31 renal 42.3% | TK-10 renal 56.4% | ACHN renal 49.9% | CAKI-1 renal 34.7% | A498 renal 25.8% | CCRF-CEM leukemia 13% | MOLT-4 leukemia 29.9% | SR leukemia 16.7% | OVCAR-8 ovarian 54% | OVCAR-5 ovarian 53.2% | OVCAR-4 ovarian 74.6% | SK-OV-3 ovarian 38.6% | IGROV1 ovarian 49.1% | OVCAR-3 ovarian 13.1% | HS 578T breast 41.2% | NCI/ADR-RES ovarian 27.2%

C=CC(=O)Nc1ccc(Nc2nccc(-c3ccc(N4CCCC4)c(C#N)c3)n2)cc1
inactive: EKVX NSCLC 66.6% | SN12C renal 41.4% | UO-31 renal 21% | TK-10 renal 26.1% | ACHN renal 19.6% | CAKI-1 renal 18.7% | CCRF-CEM leukemia 16.7% | OVCAR-8 ovarian 65.9% | OVCAR-5 ovarian 73.4% | OVCAR-4 ovarian 47.3% | IGROV1 ovarian 35.9% | OVCAR-3 ovarian 14.1% | NCI/ADR-RES ovarian 57.2%
active: SK-MEL-2 melanoma -0.218% | A498 renal -36.9% | MOLT-4 leukemia -8.84% | SR leukemia -3.35% | RPMI-8226 leukemia -10.3% | SK-OV-3 ovarian 8.26% | HS 578T breast -5%

CCOC(=O)C1=C(C)/C(=C\c2[nH]c(C)c(C(=O)OCC)c2C)N=C1C
active: CCRF-CEM leukemia 4.69% | MOLT-4 leukemia 9.99%
inactive: SK-MEL-2 melanoma 85.6% | EKVX NSCLC 94.2% | SN12C renal 79.1% | UO-31 renal 73.7% | TK-10 renal 108% | ACHN renal 96.5% | CAKI-1 renal 85% | A498 renal 103% | SR leukemia 11.9% | RPMI-8226 leukemia 62.9% | OVCAR-8 ovarian 61.5% | OVCAR-5 ovarian 97.8% | OVCAR-4 ovarian 81.9% | SK-OV-3 ovarian 84.4% | IGROV1 ovarian 97% | OVCAR-3 ovarian 21.7% | HS 578T breast 103% | NCI/ADR-RES ovarian 88.9%

CN(Cc1cnc2nc(N)nc(N)c2n1)c1ccc(C(=O)NC(CCC(=O)O)C(=O)O)cc1Br (stereo not given)
inactive: SK-MEL-2 melanoma 67.4% | EKVX NSCLC 67.6% | SN12C renal 26% | UO-31 renal 38.8% | TK-10 renal 50.4% | ACHN renal 15.8% | CAKI-1 renal 19% | A498 renal 76.4% | CCRF-CEM leukemia 37.9% | MOLT-4 leukemia 30.5% | SR leukemia 34.1% | RPMI-8226 leukemia 54.3% | OVCAR-8 ovarian 45.5% | OVCAR-5 ovarian 27.7% | OVCAR-4 ovarian 75% | SK-OV-3 ovarian 45.3% | IGROV1 ovarian 40.9% | OVCAR-3 ovarian 53.8% | HS 578T breast 96.7% | NCI/ADR-RES ovarian 38.4%

O=C(NC(Cc1nnc2n(Cc3ccccc3)c(=O)c3c4c(sc3n12)CCCC4)c1ccccc1)c1ccccc1 (stereo not given)
inactive: SK-MEL-2 melanoma 108% | EKVX NSCLC 99.3% | SN12C renal 119% | UO-31 renal 65% | TK-10 renal 119% | ACHN renal 127% | CAKI-1 renal 101% | A498 renal 109% | CCRF-CEM leukemia 61.9% | MOLT-4 leukemia 61.2% | SR leukemia 104% | RPMI-8226 leukemia 123% | OVCAR-8 ovarian 77.1% | OVCAR-5 ovarian 86.7% | OVCAR-4 ovarian 103% | SK-OV-3 ovarian 110% | IGROV1 ovarian 54.9% | OVCAR-3 ovarian 107% | HS 578T breast 101% | NCI/ADR-RES ovarian 87.9%

CNCc1cccc2c1OCCOCCOCCNS(=O)(=O)c1ccc(cc1)-c1cnc(N)c(n1)C(=O)N2
active: CCRF-CEM leukemia 7.66% | MOLT-4 leukemia 8.14% | SR leukemia 3.81% | OVCAR-3 ovarian 2.52%
inactive: SK-MEL-2 melanoma 30% | EKVX NSCLC 77.4% | SN12C renal 19.2% | UO-31 renal 77.6% | TK-10 renal 41.7% | ACHN renal 54.7% | CAKI-1 renal 28.4% | A498 renal 51.5% | RPMI-8226 leukemia 65.6% | OVCAR-8 ovarian 28% | OVCAR-5 ovarian 56.3% | OVCAR-4 ovarian 50.4% | SK-OV-3 ovarian 27.9% | IGROV1 ovarian 24.8% | HS 578T breast 48.7% | NCI/ADR-RES ovarian 108%

COc1cnc2c(c1)C(=O)c1c-2n(CCCCl)c(=O)c2ccncc12
active: OVCAR-3 ovarian 2.98%
inactive: SK-MEL-2 melanoma 102% | EKVX NSCLC 79.1% | SN12C renal 70.4% | UO-31 renal 41.4% | TK-10 renal 87.3% | ACHN renal 37.3% | CAKI-1 renal 35.7% | A498 renal 73.2% | CCRF-CEM leukemia 34.6% | MOLT-4 leukemia 26.2% | SR leukemia 17.1% | RPMI-8226 leukemia 41.9% | OVCAR-8 ovarian 66.2% | OVCAR-5 ovarian 116% | OVCAR-4 ovarian 66.2% | SK-OV-3 ovarian 89.3% | IGROV1 ovarian 55.5% | HS 578T breast 84.3% | NCI/ADR-RES ovarian 59%

C[C@]1(O)CC(=O)[C@]2(O)C3=C(C=C[C@]2(O)C1)C(=O)c1c(O)cccc1C3=O
active: SN12C renal 3.18% | UO-31 renal -96.6% | TK-10 renal -82.8% | ACHN renal -100% | CAKI-1 renal -59.8% | CCRF-CEM leukemia 0.446% | MOLT-4 leukemia -12.8% | RPMI-8226 leukemia -0.202% | OVCAR-8 ovarian -12.6% | OVCAR-4 ovarian -97.9% | OVCAR-3 ovarian -32.8%
inactive: SK-MEL-2 melanoma 89.7% | EKVX NSCLC 73.8% | A498 renal 117% | SR leukemia 10.5% | OVCAR-5 ovarian 38.8% | SK-OV-3 ovarian 98.8% | IGROV1 ovarian 27.1% | HS 578T breast 71.8% | NCI/ADR-RES ovarian 47.2%

CCN1C(=O)N(CC)C2C1NN=c1s/c(=C\c3ccc[nH]3)c(=O)n12 (stereo not given)
inactive: SK-MEL-2 melanoma 23.4% | EKVX NSCLC 47.4% | SN12C renal 39.2% | UO-31 renal 39.2% | TK-10 renal 61.6% | ACHN renal 42.3% | CAKI-1 renal 27.5% | MOLT-4 leukemia 20.4% | SR leukemia 16.3% | RPMI-8226 leukemia 15.5% | OVCAR-8 ovarian 11.2% | OVCAR-5 ovarian 22.2% | OVCAR-4 ovarian 50.6% | SK-OV-3 ovarian 27.1% | IGROV1 ovarian 28.8%
active: A498 renal -4.45% | CCRF-CEM leukemia 4.06% | OVCAR-3 ovarian -25.3% | HS 578T breast 7.95% | NCI/ADR-RES ovarian 8.11%

CN1CCN(Cc2ccc(NC(=O)c3cncc(C#Cc4cnc(N)c5ccc(F)cc45)c3)cc2C(F)(F)F)CC1
inactive: EKVX NSCLC 42% | SN12C renal 13.2% | TK-10 renal 24.1% | CAKI-1 renal 19.7% | A498 renal 25% | MOLT-4 leukemia 13.1% | OVCAR-8 ovarian 33.9% | OVCAR-5 ovarian 44.7% | OVCAR-4 ovarian 30.9% | OVCAR-3 ovarian 19.7% | HS 578T breast 11.4% | NCI/ADR-RES ovarian 35.3%
active: SK-MEL-2 melanoma -55.1% | UO-31 renal -3.87% | ACHN renal 6.63% | CCRF-CEM leukemia -8.78% | SR leukemia -25.9% | RPMI-8226 leukemia 4.27% | SK-OV-3 ovarian -4.24% | IGROV1 ovarian 0.192%

Nc1[nH]c(=S)nc2oc(-c3ccccc3)c(-c3ccccc3)c12
inactive: SK-MEL-2 melanoma 101% | EKVX NSCLC 98% | SN12C renal 97.5% | UO-31 renal 86.9% | TK-10 renal 114% | ACHN renal 101% | CAKI-1 renal 109% | A498 renal 90.8% | CCRF-CEM leukemia 119% | MOLT-4 leukemia 107% | SR leukemia 93.8% | RPMI-8226 leukemia 99.8% | OVCAR-8 ovarian 101% | OVCAR-5 ovarian 98.2% | OVCAR-4 ovarian 97.2% | SK-OV-3 ovarian 103% | IGROV1 ovarian 100% | OVCAR-3 ovarian 102% | HS 578T breast 91.1% | NCI/ADR-RES ovarian 98.9%

Cc1cccc[n+]1C1c2ccccc2-c2ccccc21
inactive: SK-MEL-2 melanoma 90.2% | EKVX NSCLC 93.8% | SN12C renal 94.2% | UO-31 renal 90.7% | TK-10 renal 89.5% | ACHN renal 107% | CAKI-1 renal 100% | A498 renal 82.9% | CCRF-CEM leukemia 78.5% | MOLT-4 leukemia 98.3% | SR leukemia 102% | RPMI-8226 leukemia 70.7% | OVCAR-8 ovarian 96.6% | OVCAR-5 ovarian 99% | OVCAR-4 ovarian 97.8% | SK-OV-3 ovarian 73.3% | IGROV1 ovarian 92.2% | OVCAR-3 ovarian 98.5% | HS 578T breast 101% | NCI/ADR-RES ovarian 111%
